Assay results from PubChem BioAssay (EPA / NIEHS).
Active and inactive are the calls of the source. Rule for the calls: active = hit-call score of the fitted dose curve at least 0.9, where 1 is the maximum; inactive = score below 0.9.

Assays:
[1] = APR_HepG2_NuclearSize_72hr: Apredica 72-hour HepG2 Assay for Nuclear Size (AID 2282925); conditions: high-content imaging, actives raise or lower the signal
How it was run: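 HepG2 cells were exposed to compounds at ten concentrations from 0.39 to 200 uM (duplicate, 0.5% DMSO final) for 72 hr. After fixation in 3.7% formaldehyde, nuclei were stained with Hoechst 33342 (2 ug/mL) and imaged at 20x.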

[2] = ATG_CRE_CIS: Attagene CIS-FACTORIAL HepG2 Assay for human cAMP Responsive Element (CRE) binding protein 3 (AID 2282926); conditions: HepG2 CRE cis-reporter, Attagene multiplexed mRNA; actives raise or lower the signal
How it was run: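 HepG2 cells transiently transfected with cis-element-driven multiple reporter transcription units; CRE reporter mRNA measured 24 h after dosing by RT-PCR, 6-FAM labelling, HpaI digestion and capillary electrophoresis. Bidirectional fit versus DMSO baseline.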

[3] = target: CCAAT/enhancer-binding protein beta (Homo sapiens) (UniProt P17676); assay: ATG_C_EBP_CIS: Attagene CIS-FACTORIAL HepG2 Assay for human CCAAT/Enhancer Binding Protein (C/EBP) beta (AID 2282927); conditions: HepG2 Attagene cis-factorial transcription factor reporter; actives raise or lower the signal
How it was run: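 RT-PCR/capillary electrophoresis fluorescence of reporter mRNA, 24 h post-dose, in HepG2 cells carrying transfected cis-promoter reporter units. Bidirectional curve fitting against DMSO baseline captures gain or loss of signal.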

[4] = ATG_CMV_CIS: Attagene CIS-FACTORIAL HepG2 Assay for human CMV (Internal Marker) (AID 2282928); conditions: HepG2 CMV promoter reporter, transcription factor profiling; actives raise or lower the signal;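 note: endpoint acts as a background internal control marker rather than a target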
How it was run: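 Endogenous transcription factor activity read in HepG2 via transfected cis-promoter reporter units. After 24 h dosing, reporter mRNA measured by RT-PCR/capillary electrophoresis; gain or loss of signal fit relative to DMSO.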

[5] = ATG_DR4_LXR_CIS: Attagene CIS-FACTORIAL HepG2 Assay for human Liver X Receptor (LXR), DR4 submotif (AID 2282929); conditions: HepG2 Attagene DR4 cis-reporter, mRNA transcription; actives raise or lower the signal
How it was run: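 DR4 cis-reporter in HepG2, 24 h exposure. Detection: RT-PCR, 6-FAM labelling, CE fragment analysis. Endpoint fitted bidirectionally, DMSO = baseline.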

[6] = ATG_AP_1_CIS: Attagene CIS-FACTORIAL HepG2 Assay for human Activator Protein 1 (AP-1) (AID 2282931); conditions: HepG2 Attagene cis-factorial AP-1 reporter mRNA; actives raise or lower the signal
How it was run: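 Cis-regulated reporter units transiently expressed in HepG2 report endogenous transcription-factor activity. Signal: reporter mRNA at 24 h, via RT-PCR and fluorescent capillary electrophoresis. Endpoint derived by bidirectional fitting, DMSO as negative control.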

[7] = ATG_AP_2_CIS: Attagene CIS-FACTORIAL HepG2 Assay for human Activator Protein 2 (AP-2) (AID 2282932); conditions: HepG2 AP-2 cis-reporter, Attagene transcription factor profiling; actives raise or lower the signal
How it was run: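 Bidirectional curve fitting against DMSO was applied to reporter mRNA signals from HepG2 cells 24 h after dosing. Cis-promoter reporter units, transiently transfected, were read by RT-PCR plus capillary electrophoresis.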

[8] = ATG_BRE_CIS: Attagene CIS-FACTORIAL HepG2 Assay for human Bone Morphogenetic Protein (BMP) Response Element (BRE) (AID 2282933); conditions: HepG2 BMP response element reporter, Attagene transcription factor profiling; actives raise or lower the signal
How it was run: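 Endogenous transcription factor activity read in transiently transfected HepG2 cells after 24 h chemical exposure. Bidirectional curve fitting against DMSO; readout is reporter transcript level by RT-PCR with capillary electrophoresis of labelled products.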

[9] = target: Retinoic acid receptor alpha (Homo sapiens) (UniProt P10276); assay: ATG_DR5_RAR_CIS: Attagene CIS-FACTORIAL HepG2 Assay for human Retinoic Acid Receptor Alpha (RARE), DR5 submotif (AID 2282934); conditions: HepG2 Attagene cis-factorial RARE DR5 reporter, mRNA; actives raise or lower the signal
How it was run: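 HepG2 cells transiently transfected with multiplexed reporter units under cis (DR5 RARE) promoters, so endogenous transcription factor activity is measured. After 24 h compound exposure, reporter mRNA is quantified by RT-PCR with fluorescent labelling and capillary electrophoresis; bidirectional fitting versus DMSO.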

[10] = target: Transcription factor E2F1 (Homo sapiens) (UniProt Q01094); assay: ATG_E2F_CIS: Attagene CIS-FACTORIAL HepG2 Assay for human E2F Transcription Factor 1 (AID 2282935); conditions: HepG2 Attagene cis-reporter, E2F reporter RNA transcripts; actives raise or lower the signal
How it was run: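 Multiplexed cis-reporter assay: HepG2, transient transfection, 24 h dosing, mRNA quantitation by labeled RT-PCR and CE.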

[11] = ATG_E_Box_CIS: Attagene CIS-FACTORIAL HepG2 Assay for human Enhancer Box (E-box) (AID 2282936); conditions: HepG2 E-box cis-reporter transcription, actives raise or lower the signal
How it was run: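 Multiplexed CIS reporter system in transiently transfected HepG2 cells measures native transcription factor activity. Reporter RNA after 24 h exposure is profiled by RT-PCR-capillary electrophoresis.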

[12] = ATG_M_61_CIS: Attagene CIS-FACTORIAL HepG2 Assay for M61 Transcription Factor (Internal Marker) (AID 2282937); conditions: HepG2 Attagene CIS-FACTORIAL M61 internal marker reporter; actives raise or lower the signal
How it was run: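 Background-control endpoint: HepG2 cells with cis-regulated reporter constructs, 24 h exposure, reporter mRNA detected via fluorescent primer extension and capillary electrophoresis; values from bidirectional fitting with DMSO baseline.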

[13] = ATG_M_19_CIS: Attagene CIS-FACTORIAL HepG2 Assay for M19 Transcription Factor (Internal Marker) (AID 2282939); conditions: HepG2 Attagene CIS-FACTORIAL M19 internal marker reporter; actives raise or lower the signal
How it was run: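 Internal marker readout, fitted in both directions against DMSO, from HepG2 cells carrying transfected cis-element reporter constructs; RT-PCR and capillary electrophoresis of reporter mRNA after 24 h exposure.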

[14] = ATG_ERE_CIS: Attagene CIS-FACTORIAL HepG2 Assay for Estrogen Response Element (ERE) (AID 2282940); conditions: HepG2 ERE cis-reporter, Attagene RNA transcript; actives raise or lower the signal
How it was run: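 After 24 h compound treatment, RNA from transfected HepG2 cells was reverse-transcribed, reporter cDNA PCR-amplified, FAM-labelled, HpaI-cut and resolved by capillary electrophoresis. ERE-driven cis reporter transcripts reflect endogenous factors; gain or loss scored against DMSO.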

[15] = ATG_Ets_CIS: Attagene CIS-FACTORIAL HepG2 Assay for human Erythroblast Transformation Specific (ETS) (AID 2282941); conditions: HepG2 ETS cis-reporter transcription, actives raise or lower the signal
How it was run: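 Steps: transfect HepG2 with multiple reporter units; treat compound 24 h; isolate RNA, DNase-treat, reverse-transcribe; PCR-amplify, label with 6-FAM, digest with HpaI; separate by capillary electrophoresis. Activity fitted both directions versus DMSO.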

[16] = target: Hepatocyte nuclear factor 3-beta (Homo sapiens) (UniProt Q9Y261); assay: ATG_FoxA2_CIS: Attagene CIS-FACTORIAL HepG2 Assay for human Forkhead box A2 (FOXA2) (AID 2282942); conditions: HepG2 cis-reporter transcription factor activity, 24 h; actives raise or lower the signal
How it was run: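 Measured: reporter mRNA induction or loss in HepG2 transiently carrying multiple cis-regulated reporter units, 24 h after dosing. Quantified by RT-PCR plus capillary electrophoresis, normalised to DMSO.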

[17] = ATG_FoxO_CIS: Attagene CIS-FACTORIAL HepG2 Assay for human Forkhead box O (FoxO) (AID 2282943); conditions: HepG2 Attagene cis-reporter, FoxO element, mRNA; actives raise or lower the signal
How it was run: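 HepG2 cells transiently transfected with cis-promoter-driven multiple reporter transcription units; 24 h after chemical dosing, reporter mRNA quantified by RT-PCR, fluorescent primer extension, HpaI digestion and capillary electrophoresis. Bidirectional fitting versus DMSO baseline.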

[18] = ATG_GATA_CIS: Attagene CIS-FACTORIAL HepG2 Assay for human GATA Binding Protein (AID 2282944); conditions: HepG2 GATA cis-element reporter, Attagene multiplex mRNA; actives raise or lower the signal
How it was run: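 Reporter transcripts from a GATA cis-regulated unit, among multiplexed reporters in transfected HepG2 cells, were measured by RT-PCR with capillary electrophoresis after 24 h dosing. Induction or loss scored relative to DMSO.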

[19] = target: Aryl hydrocarbon receptor (Homo sapiens) (UniProt P35869); assay: ATG_Ahr_CIS: Attagene CIS-FACTORIAL HepG2 Assay for human Aryl Hydrocarbon Receptor (Ahr) (AID 2282930); conditions: HepG2 AhR cis-factorial reporter transcription; actives raise or lower the signal
How it was run: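 HepG2 cells transiently transfected with cis-element-driven multiplexed reporter transcription units; endogenous transcription factor activity measured as reporter mRNA 24 h after dosing. RT-PCR, 6-FAM labelling, HpaI digestion, capillary electrophoresis; bidirectional fitting versus DMSO baseline.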

[20] = ATG_EGR_CIS: Attagene CIS-FACTORIAL HepG2 Assay for human Early Growth Response 1 (EGR1) (AID 2282938); conditions: HepG2 Attagene CIS-FACTORIAL EGR reporter mRNA; actives raise or lower the signal
How it was run: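 Endpoint derived by bidirectional fitting versus DMSO vehicle. Method: cis-promoter reporter units transfected into HepG2, 24 h dosing, RNA isolation, RT-PCR with 6-FAM primer extension and HpaI digestion, then capillary electrophoresis fluorescence detection.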

Aryl hydrocarbon receptor (Homo sapiens), sequence (P35869 whole entry, looked up): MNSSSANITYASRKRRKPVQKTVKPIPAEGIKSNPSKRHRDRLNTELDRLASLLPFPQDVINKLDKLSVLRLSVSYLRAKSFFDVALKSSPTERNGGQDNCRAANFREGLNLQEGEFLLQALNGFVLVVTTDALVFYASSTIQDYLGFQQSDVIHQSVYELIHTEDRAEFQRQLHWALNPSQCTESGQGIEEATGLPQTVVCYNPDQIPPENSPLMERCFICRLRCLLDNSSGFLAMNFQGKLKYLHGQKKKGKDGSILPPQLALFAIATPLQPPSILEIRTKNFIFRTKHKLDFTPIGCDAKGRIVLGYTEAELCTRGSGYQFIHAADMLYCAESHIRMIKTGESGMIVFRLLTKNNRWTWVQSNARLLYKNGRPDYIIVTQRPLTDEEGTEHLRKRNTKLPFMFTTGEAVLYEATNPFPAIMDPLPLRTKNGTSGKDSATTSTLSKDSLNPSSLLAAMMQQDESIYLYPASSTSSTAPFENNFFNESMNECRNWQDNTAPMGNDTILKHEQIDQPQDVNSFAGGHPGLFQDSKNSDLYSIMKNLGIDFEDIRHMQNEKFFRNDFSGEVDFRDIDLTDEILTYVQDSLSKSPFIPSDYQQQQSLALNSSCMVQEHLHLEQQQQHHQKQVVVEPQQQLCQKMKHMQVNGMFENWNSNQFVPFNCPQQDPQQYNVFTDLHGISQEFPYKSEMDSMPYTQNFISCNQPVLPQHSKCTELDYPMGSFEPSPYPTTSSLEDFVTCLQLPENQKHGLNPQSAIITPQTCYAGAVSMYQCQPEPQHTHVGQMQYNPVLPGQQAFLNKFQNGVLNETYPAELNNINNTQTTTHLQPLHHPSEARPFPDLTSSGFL
Retinoic acid receptor alpha (Homo sapiens), sequence (P10276 whole entry, looked up): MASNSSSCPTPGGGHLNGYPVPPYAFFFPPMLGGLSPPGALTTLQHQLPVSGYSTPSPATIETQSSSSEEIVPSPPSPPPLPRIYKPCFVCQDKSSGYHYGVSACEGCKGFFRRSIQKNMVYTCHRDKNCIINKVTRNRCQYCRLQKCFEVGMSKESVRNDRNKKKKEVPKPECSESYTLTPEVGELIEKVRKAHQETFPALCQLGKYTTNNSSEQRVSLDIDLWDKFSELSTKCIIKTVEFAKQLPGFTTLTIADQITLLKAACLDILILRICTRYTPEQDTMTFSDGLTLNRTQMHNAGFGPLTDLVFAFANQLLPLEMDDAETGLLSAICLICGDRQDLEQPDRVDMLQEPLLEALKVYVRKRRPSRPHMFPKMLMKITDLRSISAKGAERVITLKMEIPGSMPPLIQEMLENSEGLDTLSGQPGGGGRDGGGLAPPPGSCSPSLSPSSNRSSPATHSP
Transcription factor E2F1 (Homo sapiens), sequence (Q01094 whole entry, looked up): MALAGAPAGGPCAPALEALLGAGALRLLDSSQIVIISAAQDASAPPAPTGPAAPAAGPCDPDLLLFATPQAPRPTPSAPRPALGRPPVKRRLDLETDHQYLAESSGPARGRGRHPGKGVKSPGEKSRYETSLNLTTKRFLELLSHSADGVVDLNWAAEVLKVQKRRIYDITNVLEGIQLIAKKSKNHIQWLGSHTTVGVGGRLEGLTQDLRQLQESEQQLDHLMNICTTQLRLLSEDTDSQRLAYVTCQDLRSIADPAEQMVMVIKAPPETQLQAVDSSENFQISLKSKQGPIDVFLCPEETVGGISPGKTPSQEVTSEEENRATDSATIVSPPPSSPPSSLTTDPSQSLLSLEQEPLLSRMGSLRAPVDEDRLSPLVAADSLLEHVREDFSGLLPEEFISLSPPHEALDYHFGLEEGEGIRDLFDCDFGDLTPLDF
Hepatocyte nuclear factor 3-beta (Homo sapiens), sequence (Q9Y261 whole entry, looked up): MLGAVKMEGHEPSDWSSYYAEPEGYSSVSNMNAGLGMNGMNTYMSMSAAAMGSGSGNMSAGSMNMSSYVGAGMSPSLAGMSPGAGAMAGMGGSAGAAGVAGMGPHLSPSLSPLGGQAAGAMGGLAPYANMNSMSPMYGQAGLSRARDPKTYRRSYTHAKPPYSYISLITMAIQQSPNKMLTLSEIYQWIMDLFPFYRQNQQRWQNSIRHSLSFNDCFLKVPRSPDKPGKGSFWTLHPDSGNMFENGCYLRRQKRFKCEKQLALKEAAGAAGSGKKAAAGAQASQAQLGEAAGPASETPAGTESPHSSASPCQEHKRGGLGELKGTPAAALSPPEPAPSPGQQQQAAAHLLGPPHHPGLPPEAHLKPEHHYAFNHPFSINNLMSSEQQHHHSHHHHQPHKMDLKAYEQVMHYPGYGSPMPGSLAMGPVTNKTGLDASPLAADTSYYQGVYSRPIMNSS
CCAAT/enhancer-binding protein beta (Homo sapiens), sequence (P17676 whole entry, looked up): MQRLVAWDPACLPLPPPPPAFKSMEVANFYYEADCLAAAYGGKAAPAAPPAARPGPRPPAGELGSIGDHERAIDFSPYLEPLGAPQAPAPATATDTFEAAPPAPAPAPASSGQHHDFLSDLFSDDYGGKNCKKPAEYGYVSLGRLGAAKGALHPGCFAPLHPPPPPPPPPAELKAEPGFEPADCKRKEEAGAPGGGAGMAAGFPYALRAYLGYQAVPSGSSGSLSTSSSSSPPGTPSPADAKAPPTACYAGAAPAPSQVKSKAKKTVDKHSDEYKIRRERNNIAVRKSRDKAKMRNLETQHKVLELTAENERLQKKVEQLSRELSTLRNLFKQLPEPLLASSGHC

CCCc1ccccc1
outcome [1]: inactive
outcome [2]: inactive
outcome [3]: inactive
outcome [4]: inactive
outcome [5]: inactive
outcome [6]: inactive
outcome [7]: inactive
outcome [8]: inactive
outcome [9]: inactive
outcome [10]: inactive
outcome [11]: inactive
outcome [12]: inactive
outcome [13]: inactive
outcome [14]: inactive
outcome [15]: inactive
outcome [16]: inactive
outcome [17]: inactive
outcome [18]: inactive

OCCNCCO
outcome [1]: inactive
outcome [2]: inactive
outcome [4]: inactive
outcome [5]: inactive
outcome [19]: inactive
outcome [6]: inactive
outcome [7]: inactive
outcome [8]: inactive
outcome [9]: inactive
outcome [10]: inactive
outcome [11]: inactive
outcome [12]: inactive
outcome [13]: inactive
outcome [14]: inactive
outcome [15]: inactive
outcome [16]: inactive
outcome [17]: inactive
outcome [18]: inactive

CCc1cccc(CC)c1N
outcome [1]: inactive
outcome [2]: inactive
outcome [4]: inactive
outcome [5]: inactive
outcome [19]: inactive
outcome [6]: inactive
outcome [7]: inactive
outcome [8]: inactive
outcome [10]: inactive
outcome [11]: inactive
outcome [12]: inactive
outcome [20]: inactive
outcome [13]: inactive
outcome [14]: inactive
outcome [15]: inactive
outcome [16]: inactive
outcome [17]: inactive
outcome [18]: inactive

CCc1ccc(O)c(C(C)(C)C)c1
outcome [1]: inactive
outcome [2]: inactive
AC50 [4]: 43 µM (active)
outcome [5]: inactive
outcome [19]: inactive
AC50 [6]: 43.7 µM (active)
outcome [7]: inactive
outcome [8]: inactive
outcome [10]: inactive
outcome [11]: inactive
outcome [12]: inactive
outcome [20]: inactive
outcome [13]: inactive
outcome [14]: inactive
outcome [15]: inactive
outcome [16]: inactive
outcome [17]: inactive
outcome [18]: inactive

COc1cc2c(c(OC)c1OC)-c1ccc(OC)c(=O)cc1[C@@H](NC(C)=O)CC2
outcome [1]: inactive
outcome [2]: inactive
AC50 [4]: 0.0703 µM (active)
outcome [5]: inactive
outcome [19]: inactive
AC50 [6]: 0.123 µM (active)
AC50 [7]: 61.1 µM (active)
AC50 [8]: 4.6 µM (active)
outcome [9]: inactive
outcome [10]: inactive
AC50 [11]: 0.592 µM (active)
outcome [12]: inactive
outcome [20]: inactive
outcome [13]: inactive
outcome [14]: inactive
outcome [15]: inactive
outcome [16]: inactive
outcome [17]: inactive
outcome [18]: inactive

CCOc1ccc2[nH]cc(C(=O)NCc3ccccc3)c(=O)c2n1
outcome [1]: inactive
outcome [2]: inactive
outcome [4]: inactive
outcome [5]: inactive
AC50 [19]: 4.77 µM (active)
outcome [6]: inactive
outcome [7]: inactive
outcome [8]: inactive
outcome [9]: inactive
outcome [10]: inactive
outcome [11]: inactive
outcome [12]: inactive
outcome [13]: inactive
outcome [14]: inactive
outcome [15]: inactive
outcome [16]: inactive
outcome [17]: inactive
outcome [18]: inactive

c1ccc2cc3ccccc3cc2c1
outcome [1]: inactive
outcome [2]: inactive
outcome [4]: inactive
outcome [5]: inactive
outcome [19]: inactive
outcome [6]: inactive
outcome [7]: inactive
outcome [8]: inactive
outcome [9]: inactive
outcome [10]: inactive
outcome [11]: inactive
outcome [12]: inactive
outcome [13]: inactive
outcome [14]: inactive
outcome [15]: inactive
outcome [16]: inactive
outcome [17]: inactive
outcome [18]: inactive

OC[C@H]1O[C@@H]2O[C@H]3[C@H](O)[C@@H](O)[C@@H](O[C@H]4[C@H](O)[C@@H](O)[C@@H](O[C@H]5[C@H](O)[C@@H](O)[C@@H](O[C@H]6[C@H](O)[C@@H](O)[C@@H](O[C@H]7[C@H](O)[C@@H](O)[C@@H](O[C@H]1[C@H](O)[C@H]2O)O[C@@H]7CO)O[C@@H]6CO)O[C@@H]5CO)O[C@@H]4CO)O[C@@H]3CO
outcome [1]: inactive
outcome [2]: inactive
outcome [4]: inactive
outcome [5]: inactive
AC50 [19]: 33.5 µM (active)
outcome [6]: inactive
outcome [7]: inactive
outcome [8]: inactive
outcome [9]: inactive
outcome [10]: inactive
outcome [11]: inactive
outcome [12]: inactive
outcome [13]: inactive
outcome [14]: inactive
outcome [15]: inactive
outcome [16]: inactive
outcome [17]: inactive
outcome [18]: inactive
